Bioassay records deposited in PubChem by National Center for Advancing Translational Sciences (NCATS).
Sampled rows, rich in hits. Any-hit rate of the full collection: about 6%.
D1 ag = human D1 receptor agonism. HEK293 T-REx D1 cells, calcium flux, agonist mode. activation, % at 2 µM. AID 504660. P21728. 360,000 tested, 1% active; in the data active means activation above about 30%
Target sequence (P21728 whole entry, looked up): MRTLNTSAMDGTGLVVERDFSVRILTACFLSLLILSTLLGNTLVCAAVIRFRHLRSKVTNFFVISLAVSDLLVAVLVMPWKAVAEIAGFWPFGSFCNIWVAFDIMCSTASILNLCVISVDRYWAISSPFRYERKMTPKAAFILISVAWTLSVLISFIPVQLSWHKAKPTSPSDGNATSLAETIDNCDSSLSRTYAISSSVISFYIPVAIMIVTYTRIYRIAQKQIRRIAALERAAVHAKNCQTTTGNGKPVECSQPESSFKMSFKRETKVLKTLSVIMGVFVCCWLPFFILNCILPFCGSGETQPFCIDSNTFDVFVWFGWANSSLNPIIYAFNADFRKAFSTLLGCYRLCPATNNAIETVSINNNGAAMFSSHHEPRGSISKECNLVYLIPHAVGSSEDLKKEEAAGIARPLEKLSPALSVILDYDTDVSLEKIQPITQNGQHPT
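Tetracycline-induced HEK293 TREx D1 cells, force-coupled to calcium signalling, were dye-loaded with a no-wash calcium kit. Compound was pin-added after a 10 s baseline. Fluorescence was read kinetically at 1 cycle/s for 180 s, with calcium rises flagged as agonism.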
DRD3 antagonist = blocks the human D3 dopamine receptor; P35462; D3R cells, DiscoveRx beta-arrestin luminescence, antagonist mode; stronger effect = lower value; max response, negative = inhibition, %; 360,000 tested, 2.5% active; AID 652054; in the data active means max response below about -50%; inconclusive means no clear call, values can overlap the other calls
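Cells plated overnight at 1500 cells/well, then exposed to library compounds with dopamine controls for 90 minutes at 37 degrees C. DiscoveRx reagent added for 30–60 minutes at room temperature; luminescence read, quantitative HTS format.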
D3 ag = D3 dopamine receptor (human) agonism; max activation, %; P35462; 410,000 tested, 0.58% active; D3R DiscoveRx beta-arrestin cells, luminescence, 90 min; in the data active means max activation above about 30%
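Cells at 1500/well, incubated overnight, then treated with pinned compounds (dopamine as control) for 90 min at 37 degrees C. DiscoveRx reagent added for 30 - 60 minutes at room temperature; luminescence read.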
D1 potentiator = human D1 dopamine receptor positive modulation. 360,000 tested, 0.036% active. HEK293 TREx D1 cells, calcium flux, dopamine EC20 potentiation. potentiation, % at 10 µM; in the data active means potentiation above about 30%
D1 antagonist = antagonists of human D1 dopamine receptor; activity change, negative = inhibition, % at 10 µM; HEK293 TREx D1 cells, calcium flux, dopamine EC80; stronger effect = lower value; 360,000 tested, 3.2% active; P21728; AID 504652; in the data active means activity change below about -30%
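Allosteric or orthosteric antagonism assessed as attenuation of the calcium response to EC80 dopamine, added 180 s after compound, in induced HEK293 Trex D1 cells loaded with no-wash calcium dye.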
A number is an active result; 0 = inactive; ? = inconclusive; - = not tested or not shown.

SMILES | D1 ag | DRD3 antagonist | D3 ag | D1 potentiator | D1 antagonist
CCc1ccccc1NC(=O)CN1C(=O)CCSc2ccc(S(=O)(=O)N3CCCC3)cc21 | 0 | - | 0 | 0 | 0
CCC1(c2ccccc2)NC(=O)N(CC(=O)Nc2cc(Cl)ccc2N2CCN(C)CC2)C1=O (centres undefined) | 0 | ? | 0 | 0 | -38
O=C(Nc1nnc(SCC(=O)N2CCCC2)s1)C1CC(=O)N(c2ccc(F)cc2)C1 (centres undefined) | 0 | 0 | 0 | 0 | 0
CCCN1CCN(C(=O)c2ccc3[nH]c(C)c(C)c3c2)CC1 | - | -87 | 0 | - | -
CCOC(=O)c1ccc(NC(=O)CN2CCN(C(=O)c3ccco3)CC2)cc1 | 0 | 0 | 35.9 | 0 | 0
COc1ccc(OC)c(C2C3CN(C(C)C)CC=C3C(C#N)=C(N)C2(C#N)C#N)c1 (centres undefined) | 0 | -59 | 0 | 0 | 0
Cc1ccc(OCc2nc(-c3ccc(C(=O)NCCc4ccc(S(N)(=O)=O)cc4)cc3)oc2C)cc1 | 0 | - | 0 | 0 | 0
COc1ccc(C(=O)[C@H]2[C@H]3C(=O)N(c4ccccc4)C(=O)[C@H]3C3C=CC=NN32)cc1 (some centres undefined) | 0 | 0 | 68 | 0 | 0
COc1ccc(N2CCN(C(=O)Cc3c(C(=O)O)c(C)cn3C)CC2)cc1 | 0 | - | 0 | 0 | 0
CCOC(=O)c1cc2c(=O)n3ccccc3nc2n(Cc2ccco2)c1=NC(=O)c1cccc(F)c1 | 0 | - | 0 | 0 | 0
COc1ccc(NC(=O)C2C3C=CC(C3)C2C(=O)NCc2ccco2)c(OC)c1 (centres undefined) | 0 | -56 | 0 | 0 | 0
Cc1cccc(C)c1NC(=O)Cn1c(=O)n(Cc2ccccc2)c(=O)c2c(C)c(C(=O)N(C)C)sc21 | 0 | - | 0 | 0 | 0
CC(C)c1ccc(OCC(=O)N(Cc2cccs2)C2CCS(=O)(=O)C2)cc1 (centres undefined) | 0 | - | 0 | 0 | 0
CCn1c(N2CCN(S(=O)(=O)c3ccc(F)cc3)CC2)nc2ccccc21 | 0 | 0 | 0 | 0 | 0
O=[N+]([O-])c1c(NCCCO)cc(SCc2ccco2)c2nonc12 | 0 | -63.1 | 0 | 0 | 0
Oc1ccc(/C=N/Nc2nc(N3CCCCCC3)nc(N3CCCCCC3)n2)c(O)c1 | 0 | 0 | 37 | 0 | -41
Cc1ccc2c(CC(=O)N(Cc3ccc(Cl)cc3)Cc3ccco3)coc2c1 | 33 | - | 0 | 0 | 0
Cc1ccccc1NC(=O)Cn1c(SCC(=O)Nc2ccc(F)cc2)nc2ccccc21 | 0 | - | 0 | 0 | -80
C/C(=N\OC(=O)c1ccc(Cl)cc1)c1nccs1 | 0 | 0 | 0 | 0 | -32
COc1ccc(C2/C(=C(/O)c3ccccc3)C(=O)C(=O)N2CCN2CCOCC2)c(OC)c1 (centres undefined) | 0 | -57 | 0 | 0 | 0
COc1ccc(NC(=O)CC2NCCNC2=O)c(OC)c1 (centres undefined) | 0 | - | 0 | 0 | 0
Oc1c(C=C2N=c3ccccc3=N2)sc(=S)n1C1CCCC1 | 0 | 0 | 0 | 0 | -71
COC(=O)[C@@H]1[C@@H](C#N)C2(c3ccccc3-c3ccccc32)N(c2ccc(Cl)cc2)N1C#N | 0 | -54 | 0 | 0 | 0
Cc1cccc(-c2n[nH]c(=S)n2/N=C/C=C/c2ccco2)c1 | 0 | -97.6 | 0 | 0 | 0
CC1N(C)c2cccc3cccc(c23)N1C | 0 | 0 | 0 | 0 | -41
SMILES | D1 ag | DRD3 antagonist | D3 ag | D1 potentiator | D1 antagonist
CN(C)c1nc(N)nc(-c2cccnc2)n1 | 0 | 0 | 0 | 0 | 0
COc1ccc(C(=O)/C(=C\c2ccco2)N2C=CC=CC2=C(C#N)C#N)cc1 | 0 | -64.6 | 0 | 0 | -41.3
Oc1c(Br)cc(Br)cc1C=Nc1ccc2c(c1)OCCO2 | 0 | -64 | 0 | 0 | 0
CC(C)NC(=O)c1ccccc1NS(=O)(=O)c1ccc(Br)s1 | 0 | 0 | 0 | 0 | 0
COc1cc(NC(=O)c2nnn(CC(=O)Nc3ccccc3)c2N)cc(OC)c1 | 0 | - | 0 | 0 | 0
CCOc1ccc(NC(=O)CN2CCN(C(=O)c3ccco3)CC2)cc1S(=O)(=O)N1CCCC1 | 0 | 0 | 40 | 0 | 0
OCc1ccccc1OCCCOc1cccc2cccnc12 | 0 | 0 | 0 | 0 | -31
COc1cccc(CN(C(=O)c2ccccc2)C2CCS(=O)(=O)C2)c1 (centres undefined) | 0 | 0 | 0 | 0 | -35
CSc1nccc(Oc2cccc(C#N)c2)n1 | 0 | 0 | 0 | 0 | -33.0
O=C(Cc1ccccc1)NCC(=O)OCC(=O)c1ccc(Cl)c([N+](=O)[O-])c1 | 0 | 0 | 0 | 0 | 0
COc1cc(-c2c(C#N)c(N)nc3c2c(C)nn3-c2ccc(C)c(C)c2)cc(OC)c1OC | 0 | 0 | 60.0 | 0 | 0
CCC(Cc1c(I)cc(I)c(O)c1I)C(=O)O (centres undefined) | - | - | 0 | - | -
COc1cccc(-c2cc(C(=O)NCC3CCCO3)c3cc(C)cc(C)c3n2)c1 (centres undefined) | 0 | 0 | 66.0 | 0 | 0
N=c1n(Cc2ccccc2)c2ccccc2n1CC(O)COc1ccccc1 (centres undefined) | 0 | 0 | 0 | 0 | -30.9
c1ccc(CCCNc2ncnc3nc[nH]c23)cc1 | 193 | 0 | 0 | 0 | -57
CCC(Nc1ccc(-c2nc(-c3ccco3)no2)cc1[N+](=O)[O-])c1ccccc1 (centres undefined) | 0 | - | 0 | 0 | 0
Clc1ccc(CCNc2ncnc3nc[nH]c23)cc1 | 0 | 0 | 0 | 0 | -35
O=C(Nc1ccc(Cl)c(Cl)c1)c1cccc(S(=O)(=O)NCc2cccnc2)c1 | 0 | 0 | 0 | 0 | -30.8
CCN(CC)CCNC(=O)/C(=N\O)c1ccccn1 | 0 | 0 | 0 | 0 | 0
CCN(CC)S(=O)(=O)c1ccc2c(c1)c(=O)c(C(=O)NCc1ccc(Cl)cc1)cn2C | 0 | - | 0 | 0 | 0
CCOCCCNC(=O)Cn1nc(CC)n2c(cc3c(OC)cccc32)c1=O | 0 | - | 0 | 0 | -30
COc1ccc(-n2c(=O)c3c4c(sc3n(CC(=O)N3CCCCC3C)c2=O)CCC4)c(OC)c1 (centres undefined) | 0 | - | 0 | 0 | -71
CCOc1cc(OCC)cc(C(=O)Nc2cccc(-c3nc4ccccc4[nH]3)c2)c1 | 0 | - | 0 | 0 | -38
CCOC(=O)C1=CCC(c2ccccc2C)N(S(=O)(=O)c2ccc(C)cc2)C1 (centres undefined) | - | -50 | 0 | - | -
CCOC(=O)C1CCN(Cc2cc(=O)oc3cc(C)c(Cl)cc23)CC1 | 0 | 0 | 36 | 0 | 0
SMILES | D1 ag | DRD3 antagonist | D3 ag | D1 potentiator | D1 antagonist
CC1CCc2c(sc(NC(=O)Cn3nnc(-c4ccc(C(F)(F)F)cc4)n3)c2C#N)C1 (centres undefined) | 0 | - | 0 | 0 | 0
CCOC(=O)N1CCN(C(=O)CSCc2nc(-c3ccccc3F)oc2C)CC1 | 0 | 0 | 0 | 0 | -44
CCCn1c(SCc2nc(-c3ccccc3OCC)no2)nnc1-c1ccc(Cl)cc1 | 0 | - | 0 | 0 | 0
Cc1ccc(C(C[N+](=O)[O-])c2c(C)[nH]n(-c3ccccc3)c2=O)cc1 (centres undefined) | 0 | -63 | 0 | 0 | 0
CCN1C2=C(C(=O)CCC2)C(c2ccc(O)c(Br)c2)C2=C1CCCC2=O | 0 | 0 | 0 | 0 | 0
COc1ccccc1N(CC(=O)N/N=C(\C)c1cccc(Br)c1)S(C)(=O)=O | 0 | 0 | 0 | 0 | -30
CC(C)NC(=O)c1ccc2c3n(nc2c1)-c1ccc(Cl)cc1CO3 | 0 | 0 | 31 | 0 | 0
CC1CCN(CCOc2ccc(C(=O)c3ccccc3)cc2)CC1 | 0 | 0 | 0 | 0 | 0
COC(=O)CN(n1cnnc1)S(=O)(=O)c1ccc(C)cc1 | 0 | -54 | 0 | 0 | 0
